# Assay results: publication PMC11062922 (Nature Chemical Biology, 2023)
# Where two headings read alike, the source gives them in different places.
# Key:
# Design in all cases: species or system human, MV4-11 + K-562 + COLO205 + SK-N-BE2 + OVCAR-8
# AURKB = details: read-out: apparent Kd, compound concentrations: 100 nM and 1000 nM (sheet 'Samples'), n = 1
# DDR1 = details: read-out: apparent Kd; compound concentrations: 100 nM and 1000 nM (sheet 'Samples'), CATDS: 9.2997876438350002E-2; n = 1
# FLT4 = details: read-out: apparent Kd, compound concentrations: 100 nM and 1000 nM (sheet 'Samples'), n = 1
# GALK1 = details: read-out: apparent Kd; compound concentrations: 100 nM and 1000 nM (sheet 'Samples'), CATDS: 7.3268745996591306E-2; n = 1
# LIMK1 = details: read-out: apparent Kd; compound concentrations: 100 nM and 1000 nM (sheet 'Samples'), CATDS: 8.69066115858768E-2; n = 1
# MAP4K5 = details: read-out: apparent Kd; compound concentrations: 100 nM and 1000 nM (sheet 'Samples'), CATDS: 6.8685970274903196E-2; n = 1
# NLK = details: read-out: apparent Kd; compound concentrations: 100 nM and 1000 nM (sheet 'Samples'), CATDS: 6.8663594256603303E-2; n = 1
# PIK3CD = details: read-out: apparent Kd, compound concentrations: 100 nM and 1000 nM (sheet 'Samples'), n = 1
# RET = details: read-out: apparent Kd, n = 1
# RIPK2 = details: read-out: apparent Kd; compound concentrations: 100 nM and 1000 nM (sheet 'Samples'), CATDS: 0.16558982732925701; n = 1
# DCTPP1 = details: read-out: apparent Kd; compound concentrations: 100 nM and 1000 nM (sheet 'Samples'), CATDS: 8.7325060780524003E-2; n = 1
# DDR2 = details: read-out: apparent Kd; compound concentrations: 100 nM and 1000 nM (sheet 'Samples'), CATDS: 8.3380311484054601E-2; n = 1
# FLT3 = details: read-out: apparent Kd; compound concentrations: 100 nM and 1000 nM (sheet 'Samples'), CATDS: 0.108927417624357; n = 1
# PDGFRB = details: read-out: apparent Kd; compound concentrations: 100 nM and 1000 nM (sheet 'Samples'), CATDS: 0.111791794909036; n = 1
# PI4KB = details: read-out: apparent Kd; compound concentrations: 100 nM and 1000 nM (sheet 'Samples'), CATDS: 0.119169210644034; n = 1
# TAOK1 = details: read-out: apparent Kd; compound concentrations: 100 nM and 1000 nM (sheet 'Samples'), CATDS: 9.5219877084068302E-2; n = 1
# BMPR2 = details: read-out: apparent Kd; compound concentrations:100 nM and 1000 nM (sheet 'Samples'); n = 1
# CDC42 = details: read-out: apparent Kd; compound concentrations:100 nM and 1000 nM (sheet 'Samples'); n = 1
# CLK4 = details: read-out: apparent Kd; compound concentrations:100 nM and 1000 nM (sheet 'Samples'); n = 1
# EIF2AK1 = details: read-out: apparent Kd; compound concentrations: 100 nM and 1000 nM (sheet 'Samples'), CATDS: 0.50638977254874895; n = 1
# BUB1 = details: read-out: apparent Kd; compound concentrations: 100 nM and 1000 nM (sheet 'Samples'), CATDS: 0.17934012366879401; n = 1
# CIT = details: read-out: apparent Kd; compound concentrations: 100 nM and 1000 nM (sheet 'Samples'), CATDS: 0.144210490801775; n = 1
# CSNK1D = details: read-out: apparent Kd; compound concentrations: 100 nM and 1000 nM (sheet 'Samples'), CATDS: 0.10890792541592099; n = 1
# GAK = details: read-out: apparent Kd; compound concentrations: 100 nM and 1000 nM (sheet 'Samples'), CATDS: 0.122345585139645; n = 1
# MAPK10 = details: read-out: apparent Kd; compound concentrations: 100 nM and 1000 nM (sheet 'Samples'), CATDS: 0.135593379838652; n = 1
# MAPK14 = details: read-out: apparent Kd; compound concentrations: 100 nM and 1000 nM (sheet 'Samples'), CATDS: 0.115463865520786; n = 1
# MAPK9 = details: read-out: apparent Kd; compound concentrations: 100 nM and 1000 nM (sheet 'Samples'), CATDS: 0.122740421728674; n = 1
# MAPKAPK2 = details: read-out: apparent Kd; compound concentrations: 100 nM and 1000 nM (sheet 'Samples'), CATDS: 0.10049167184689101; n = 1
# AXL = details: read-out: apparent Kd; compound concentrations:100 nM and 1000 nM (sheet 'Samples'); n = 1
# ERBB3 = details: read-out: apparent Kd; compound concentrations:100 nM and 1000 nM (sheet 'Samples'); n = 1
# MAP3K1 = details: read-out: apparent Kd; compound concentrations:100 nM and 1000 nM (sheet 'Samples'); n = 1
# ZAK = details: read-out: apparent Kd; compound concentrations:100 nM and 1000 nM (sheet 'Samples'); n = 1
smiles,measurement,setting,value
Cc1c2ccc(N(C)c3ccnc(Nc4cccc(S(N)(=O)=O)c4)n3)cc2nn1Cc1ccccc1.Cc1c2ccc(N(C)c3ccnc(Nc4cccc(S(N)(=O)=O)c4)n3)cc2nn1Cc1ccccc1.Cl.Cl [GW787226A],potency estimated from few doses,AURKB; CATDS: 8.6866554765288095E-2,941 nM
same,potency estimated from few doses,DDR1,776 nM
same,potency estimated from few doses,FLT4; CATDS: 0.48274666395287902,35.3 nM
same,potency estimated from few doses,GALK1,1650 nM
same,potency estimated from few doses,LIMK1,940 nM
same,potency estimated from few doses,MAP4K5,2130 nM
same,potency estimated from few doses,NLK,2130 nM
same,potency estimated from few doses,PIK3CD; CATDS: 0.18116624440708201,176 nM
same,potency estimated from few doses,"RET; compound concentrations: 100 nM and 1000 nM (sheet 'Samples'), CATDS: 0.101759373704586",612 nM
same,potency estimated from few doses,RIPK2,209 nM
Cn1ccc2ncnc(Oc3ccc(NC(=O)Nc4ccccc4)cc3)c21 [TPKI-69],potency estimated from few doses,AURKB; CATDS: 0.138800296841457,695 nM
same,potency estimated from few doses,DCTPP1,2030 nM
same,potency estimated from few doses,DDR2,2350 nM
same,potency estimated from few doses,FLT3,1150 nM
same,potency estimated from few doses,FLT4; CATDS: 9.3314690514963106E-2,1680 nM
same,potency estimated from few doses,PDGFRB,1080 nM
same,potency estimated from few doses,PI4KB,943 nM
same,potency estimated from few doses,PIK3CD; CATDS: 0.38237858605116598,142 nM
same,potency estimated from few doses,TAOK1,1600 nM
O=C1Nc2ccc(C(=O)c3ccco3)cc2C1=Cc1cc(Cl)c(O)c(Cl)c1 [GW406108X],potency estimated from few doses,BMPR2,15.8 nM
same,potency estimated from few doses,CDC42,93.8 nM
same,potency estimated from few doses,CLK4,85.5 nM
Cn1cc(-c2ccc3c(c2)CCN3C(=O)Cc2cc(F)cc(F)c2F)c2c(N)ncnc21 [GSK2634140A],potency estimated from few doses,AURKB; CATDS: 0.49376947402656801,1300 nM
same,potency estimated from few doses,EIF2AK1,1240 nM
Fc1ccc(-c2nn3c(OCC(F)(F)F)cccc3c2-c2ccncc2)cc1 [GW514784X],potency estimated from few doses,BUB1,448 nM
same,potency estimated from few doses,CIT,646 nM
same,potency estimated from few doses,CSNK1D,1160 nM
same,potency estimated from few doses,GAK,890 nM
same,potency estimated from few doses,MAPK10,725 nM
same,potency estimated from few doses,MAPK14,1010 nM
same,potency estimated from few doses,MAPK9,884 nM
same,potency estimated from few doses,MAPKAPK2,1420 nM
Cl.O=C(Nc1ccc(Oc2ccc3[nH]c(NC(=O)c4ccco4)nc3c2)cc1)Nc1cc(C(F)(F)F)ccc1F [GW683134A_KCGS],potency estimated from few doses,AXL,1640 nM
same,potency estimated from few doses,ERBB3,1130 nM
same,potency estimated from few doses,MAP3K1,2000 nM
same,potency estimated from few doses,RET; compound concentrations:100 nM and 1000 nM (sheet 'Samples'),498 nM
same,potency estimated from few doses,ZAK,2150 nM
